From PubChem BioAssay AID624330 (Southern Research Specialized Biocontainment Screening …, 2012) come the findings set out here.

Broadly, the inhibition is the relative decrease from the control value, in per cent.

Molecules are shown by their SMILES. Hit rate of the full screen: of about 340,000 compounds, about 2,100 (0.62%) were called active. Not all results are given here. Entries with a potency or affinity are not part of this list. Unmarked numbers belong to inactive results.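 The calls were made as follows: active = first-screen hits whose inhibition reached a set limit at any dose in the follow-up dose series; inconclusive = inhibition above the set first-screen limit but never retested; inactive = the rest.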

For this experiment, the target named is Rac GTPase-activating protein 1 (Homo sapiens) (UniProt Q9H0H5). Briefly: MgcRacGAP GTPase-activating activity inhibitors, confirmation, biochemical, ADP Hunter fluorescence, primary and confirmatory (AID 624330).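 Also: fluorescence reports GDP produced by GAP-driven GTP hydrolysis.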 The following applies: MgcRacGAP-stimulated Rac1 GTP hydrolysis, at 30 µM, active compounds read high, GST-tagged Rac1 F28L mutant substrate.
Sequence of Rac GTPase-activating protein 1 (Homo sapiens) (Q9H0H5 whole entry, looked up): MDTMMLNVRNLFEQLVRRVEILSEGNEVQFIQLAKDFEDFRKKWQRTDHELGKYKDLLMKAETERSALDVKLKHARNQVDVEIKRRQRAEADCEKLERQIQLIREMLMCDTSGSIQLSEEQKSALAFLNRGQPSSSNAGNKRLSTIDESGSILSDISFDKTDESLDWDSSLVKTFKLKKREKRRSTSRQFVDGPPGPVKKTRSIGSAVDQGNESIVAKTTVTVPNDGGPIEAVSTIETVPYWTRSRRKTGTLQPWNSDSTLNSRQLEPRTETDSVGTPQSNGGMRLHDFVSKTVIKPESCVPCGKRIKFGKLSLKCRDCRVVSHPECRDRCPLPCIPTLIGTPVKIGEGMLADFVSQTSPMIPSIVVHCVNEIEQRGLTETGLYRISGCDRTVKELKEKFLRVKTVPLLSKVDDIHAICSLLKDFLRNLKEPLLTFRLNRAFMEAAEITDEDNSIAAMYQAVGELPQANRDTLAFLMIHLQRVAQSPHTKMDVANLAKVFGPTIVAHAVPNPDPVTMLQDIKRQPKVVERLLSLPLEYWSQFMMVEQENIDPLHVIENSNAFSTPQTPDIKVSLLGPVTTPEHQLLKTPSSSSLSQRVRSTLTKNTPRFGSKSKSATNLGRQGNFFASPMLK
`CC(C)Cn1c(=O)c(-[n+]2ccccc2)c([O-])c2ccccc21`: the inhibition is 12.6%.

As to `O=C(OCc1ccccc1)N1CCC2CC1c1cc(Cl)ccc12` (stereo unspecified), the inhibition is 2.05%.

As for `Cc1nn(-c2ncc(C(F)(F)F)cc2Cl)c(=O)n1-c1ccccc1Cl`, the inhibition is 5.45%.

For `CCCS(=O)(=O)NCc1cn2cccc(C)c2n1`, the inhibition is 4.87%.

On to `CC(=O)N1CCN(c2ccc([N+](=O)[O-])c(NCC3CCCO3)c2)CC1` (stereo unspecified), for which the inhibition was 7.45%.

In the case of `COc1cc(C(=O)OCn2nnc3ccccc3c2=O)cc(OC)c1OC`, the inhibition is 5.8%.

Consider `COc1ccc(NC(=O)c2noc3c2CCC3)cc1`, for which the inhibition is 14.6%.

With `COc1ccc(C2C3=C(CC(C)(C)CC3=O)Oc3ncn4nc(-c5cccnc5)nc4c32)cc1` (stereo unspecified), the inhibition was 1.38%.

Consider `O=C(CCCc1c[nH]c2ccccc12)N[C@@H](Cc1c[nH]c2ccccc12)C(=O)O`, for which the inhibition was 9.15%.

`COc1cccc(CNC(=O)C2CCCN(S(C)(=O)=O)C2)c1` (stereo unspecified): the inhibition is -2.27%.

With `CC(C)(C)c1nc2ccc(NS(=O)(=O)c3ccc(F)c(F)c3F)cc2[nH]1`, the inhibition is -2.67%.

As for `CS(=O)(=O)Nc1ccc(C(=O)Nc2ccccc2Sc2ccccc2)cc1`, the inhibition is 9.8%.

As to `Cc1nc(CN(C)Cc2nc(Cc3cccc(F)c3)no2)cs1`, the inhibition is 5.6%.

`O=S(=O)(NC(=NC1CCCCC1)c1ccccc1)c1ccccc1`: the inhibition was 4.1%.

Take `Cc1ncsc1CCC(=O)N1CCCC(Nc2ccc(C(C)C)cc2)C1` (stereo unspecified): the inhibition is 5.76%.

`Cc1ccc(NC2CCCN(C(=O)CCc3scnc3C)C2)cc1C` (stereo unspecified): the inhibition is 10.7%.

As for `O=C(CCc1ccccc1)N1CCCC(Nc2ccc(F)cc2)C1` (stereo unspecified), the inhibition is 5.33%.

Take `COc1ccc(CCC(=O)N2CCCC(Nc3ccc(OC)cc3)C2)cc1` (stereo unspecified): the inhibition is -28.9%.

As for `Cc1ccc(NC2CCCN(C(=O)CCc3cn[nH]c3)C2)cc1C` (stereo unspecified), the inhibition is 14.1%.

In the case of `CC(C)c1ccc(NC2CCCN(C(=O)CCc3cn[nH]c3)C2)cc1` (stereo unspecified), the inhibition was 11.8%.

On to `COc1ccc(NC2CCCN(C(=O)CCc3cccc(Cl)c3)C2)cc1` (stereo unspecified), for which the inhibition is -4.43%.

For the compound `COc1ccc(CCC(=O)N2CCCC(Nc3ccccc3)C2)cc1OC` (stereo unspecified), the inhibition is 3.2%.

Regarding `Cc1ccc(NC(=O)C2CCCN(C(=O)NCc3ccccc3)C2)c(C)c1` (stereo unspecified), the inhibition is 5.67%.

For the compound `CCOC(=O)CCCn1c(C)nc(=O)c(-c2ccccc2)c1C`, the inhibition is -2.8%.

`CCCCCCC(=O)OCC(=O)c1ccc2c(c1)NC(=O)CO2`: the inhibition is 4%.

Consider `COc1ccccc1NC(=S)N(CCN(C)C)C(C)c1ccncc1` (stereo unspecified), for which the inhibition is 4.01%.

Take `O=S1(=O)N[C@@H](CC2CCCCC2)COc2cc(Br)ccc21`: the inhibition is 6.23%.

As to `COCC(=O)Nc1cc(C)cn(Cc2cccc(C(F)(F)F)c2)c1=O`, the inhibition was 3.75%.

With `COc1ccc(CCNC(=O)c2[nH]c(C)c(C(C)=O)c2C)cc1`, the inhibition is 2.68%.

`CN(c1ccccc1)S(=O)(=O)c1cccc(NC(=O)CSc2ncn[nH]2)c1`: the inhibition was 5.76%.

As for `Cc1cc(Cl)ccc1OCC(=O)NCc1ccncc1`, the inhibition was 5.06%.

With `COc1ccc(NC2CCCN(C(=O)c3ccc(OC)cc3OC)C2)cc1` (stereo unspecified), the inhibition was -1.47%.

In the case of `O=C(c1ccccc1-c1ncc[nH]1)N1CCCC(Nc2ccc(F)cc2)C1` (stereo unspecified), the inhibition is 2.49%.

Take `CC(C)c1ccc(NC2CCCN(C(=O)c3ccccc3-c3ncc[nH]3)C2)cc1` (stereo unspecified): the inhibition was 8.99%.

In the case of `COc1ccc(OC)c(C(=O)N2CCCC(Nc3ccc(F)cc3)C2)c1` (stereo unspecified), the inhibition is 12.4%.

Consider `CC1CN(C(=O)CCNC(=O)c2ccc(Br)cc2)CC(C)O1` (stereo unspecified), for which the inhibition was 3.26%.

Regarding `Cc1ccc(OCC(=O)O)c(-n2nc3ccccc3n2)c1`, the inhibition was 9.25%.

For `Nn1c(-c2cccc(O)c2)nnc1-c1cccc(O)c1`, the inhibition is -0.05%.

On to `CC(C)CC(=O)NC(=S)Nc1ccc(N2CCN(C(=O)c3cccs3)CC2)cc1`, for which the inhibition is 9.14%.

As for `COc1ccc(CCNCC(=O)Nc2ccc(OC(F)(F)F)cc2)cc1OC`, the inhibition is 28.8%.

With `COc1cccc(NC(=O)CNCc2ccccc2)c1`, the inhibition was 1.69%.

Consider `COc1ccc(CNCC(=O)Nc2cccc(S(N)(=O)=O)c2)cc1`, for which the inhibition is 24.6%.

Turning to `COC(=O)c1ccc(CNCC(=O)Nc2ccc(C(=O)OC)cc2)cc1`, the inhibition was -0.29%.

With `CN1CCN(NS(=O)(=O)c2ccc(Cl)s2)CC1`, the inhibition was 13.4%.

`CCn1c(SCC(=O)OCc2ccccc2)nc2c1c(=O)n(C)c(=O)n2C`: the inhibition was -1.89%.

Consider `CC(=O)Nc1ccc(NC(=O)c2nccnc2C(=O)O)cn1`, for which the inhibition was 2.3%.

As for `O=C(C(c1ccccc1)C(O)(c1ccccc1)c1ccccc1)N1CCOCC1` (stereo unspecified), the inhibition is -4.45%.

On to `CCNC(=S)N(CCc1c(C)[nH]c2ccccc12)Cc1cc(OC)c(OC)c(OC)c1`, for which the inhibition is 13.9%.

On to `O=C(CSC1=N/C(=C/c2ccc(Cl)c(Cl)c2)C(=O)N1c1ccccc1F)NC1CC1`, for which the inhibition is 6.1%.

Turning to `CN(C(=O)COC(=O)COc1ccc2ccccc2c1)c1ccccc1`, the inhibition is 5.73%.

Turning to `COc1ccc(OC)c(S(=O)(=O)N2CCC(C(=O)N(C)Cc3ccccc3)CC2)c1`, the inhibition is 13.1%.

For `CCC(C)n1c(=S)[nH]c2ccccc2c1=O` (stereo unspecified), the inhibition is 5.28%.

Turning to `O=C(O)CCCn1c(=O)[nH]c2ccccc2c1=O`, the inhibition is 4.27%.

Turning to `CC1CCN(CCCn2c(=S)[nH]c3c(sc4ccc([N+](=O)[O-])cc43)c2=O)CC1`, the inhibition was 17.7%.

Turning to `CCC(C)n1c(SCc2ccc([N+](=O)[O-])cc2)nc2ccsc2c1=O` (stereo unspecified), the inhibition was 2.36%.

Regarding `COc1cccc(-c2cc3nc(C)cc(N4CCN(C(=O)c5ccoc5)CC4)n3n2)c1`, the inhibition is 13.9%.

Take `CCOc1ccc(/C=C(\C#N)C(=O)Nc2ccccn2)cc1`: the inhibition is -0.14%.

Consider `CCc1noc(C)c1C(=O)N1CCCC(N2CCN(c3cccc(Cl)c3)CC2)C1` (stereo unspecified), for which the inhibition was 8.33%.

On to `C/C(=N\Nc1ccc([N+](=O)[O-])cc1)c1ccc(C#N)cc1`, for which the inhibition was -4.19%.

As for `C/C(=N\Nc1ccc([N+](=O)[O-])cc1)c1cccc(N)c1`, the inhibition is 1.82%.

Consider `O=C(NCc1ccc(F)cc1)C1CCC(=O)N1C1CCCCC1` (stereo unspecified), for which the inhibition was -0.47%.

In the case of `COc1ccc(OC(=O)OCc2ccccc2)cc1`, the inhibition was 11.7%.

As to `COc1cc2c(cc1CNC[C@H]1O[C@@H](n3ccc(N)nc3=O)[C@H](O)[C@@H]1O)OCO2`, the inhibition was 6.09%.

For `Cc1cc(CNC[C@H]2O[C@@H](n3ccc(N)nc3=O)[C@H](O)[C@@H]2O)no1`, the inhibition is 9.68%.

With `C=CCNc1nnc(Cc2ccc(F)cc2)c(=O)[nH]1`, the inhibition was 4.71%.

Turning to `COc1cc2c(cc1NC(=O)c1cccc([N+](=O)[O-])c1)oc1ccccc12`, the inhibition was 1.77%.

On to `O=C(c1ccc(F)cc1)N1CCN(Cc2ccccc2)CC1`, for which the inhibition was 7.84%.

As for `c1ccc(CN2CCN(C(c3ccccc3)c3ccccc3)CC2)cc1`, the inhibition is 16.6%.

As for `CN(CC(=O)N1CCN(Cc2ccccc2)CC1)S(=O)(=O)c1ccc(F)cc1`, the inhibition is -3.86%.

Regarding `OC(CN1CCN(Cc2ccccc2)CC1)c1ccc(F)cc1` (stereo unspecified), the inhibition was -1.4%.

For `COc1ccccc1C1CCN(C(=O)c2cnn(-c3ccccc3)c2C)CC1`, the inhibition was 12.4%.

`O=C(Nc1ccc([N+](=O)[O-])cc1NC(=O)c1ccccc1)c1ccccc1`: the inhibition was 2.42%.

Turning to `CCC(=O)Nc1ccccc1N1CCN(c2ccc(F)cc2)CC1`, the inhibition was 2.63%.

`CCSc1nc2ccc(N3C(=O)C4C5C=CC(C5)C4C3=O)cc2s1` (stereo unspecified): the inhibition is -1.62%.

Consider `CN1CCC(=O)N([C@H](CSc2ccc(Br)cc2)Cc2ccccc2)CC1`, for which the inhibition was 1.09%.

As to `COc1cc(OC)cc(C(=O)N2CCN(S(=O)(=O)c3ccc4c(c3)OCCO4)CC2)c1`, the inhibition is 9.94%.

With `COc1cccc(/C(C)=N/Nc2ccc(S(=O)(=O)N3CCCCC3)cn2)c1`, the inhibition is 7.29%.

Consider `C/C(=N\Nc1ccc(S(=O)(=O)N2CCCCC2)cn1)c1cccc(Br)c1`, for which the inhibition was 3.57%.

Regarding `CC(C)(C)OC(=O)NCCCC[C@H](NC(=O)c1nc[nH]c1C(=O)NC(c1ccccc1)c1ccccc1)C(=O)OC(C)(C)C`, the inhibition is 2.03%.

With `CCN(C(=O)COC(=O)c1cccc(-n2cnnn2)c1)C1CCCCC1`, the inhibition is 11.8%.

`Cc1sc2ncn(CC(=O)N3CCN(c4ccccc4F)CC3)c(=O)c2c1S(=O)(=O)N1CCOCC1`: the inhibition is 2.91%.

On to `COc1cc(NC(N)=S)c(OC)cc1Cl`, for which the inhibition was 10.5%.

With `Cc1cc(Cc2ccc(N)c(C)c2)ccc1N`, the inhibition was 4.21%.

Turning to `Cc1ccc(C)c(N)c1`, the inhibition is 6.49%.

Take `COc1cc(Br)c(Br)cc1N`: the inhibition was -1.7%.

Regarding `COc1ccc(-c2nnc(N)s2)cc1OC`, the inhibition was 5.29%.

As for `COc1cc([N+](=O)[O-])ccc1N`, the inhibition is 0.84%.

With `Cc1ccc2c(N)c(C)ccc2c1`, the inhibition was 12.7%.

With `Cc1cc([N+](=O)[O-])ccc1N`, the inhibition is -7.8%.

With `O=C(CSc1nccc(=O)[nH]1)NN(c1ccccc1)c1ccccc1`, the inhibition is 11.2%.

As for `O=C(NCC(c1ccco1)N1CCN(c2ccccc2)CC1)C(=O)NC1CCCC1` (stereo unspecified), the inhibition was 4.87%.

With `CCCCCN(C(=O)CCC(=O)OCc1cccc(C)c1)c1c(N)n(CCCC)c(=O)[nH]c1=O`, the inhibition is 5.1%.

As to `O=C(CSc1nnc(COc2ccccc2)n1-c1ccccc1)c1cccs1`, the inhibition is 15.1%.

Turning to `CCOC(=O)c1nc(C)nc(Sc2n[nH]c(-c3ccccc3)n2)c1C`, the inhibition was 9.53%.

With `C/C(=N/OCC(=O)Nc1ccccc1)c1cccs1`, the inhibition was 6.14%.

As for `CCCCc1ccc(NC(=O)CN(C)CC(=O)Nc2ccccc2Cl)cc1`, the inhibition was 11.5%.
